About 8,800 targets were measured; listed, in parts, are those with a hit and a random draw of the rest. About 0.5% of all pairs of compound and target were hits. Values without a mark were called inactive.
The targets below were run with CN1CCN(CCOc2cc(OC3CCOCC3)c3c(Nc4c(Cl)ccc5c4OCO5)ncnc3c2)CC1 [saracatinib] (assay: log2 fold change, soluble protein after heating vs DMSO (PISA); higher = thermal stabilisation; K562 lysate, 10 uM; active = over 0.2 and 3.5 SD of the protein, either way, in both replicates (recomputed)).
Outline: (§1)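 Log-two fold change in thermal stability relative to solvent controls is reported from duplicates. For each sample, crude K562 extract from dounce-homogenised pellets in PBS pH 7.4 with 1 mM MgCl2, at 1 mg/mL protein, was treated with 10 μM compound for 30 min. Aliquots heated for 3 min across 48°C-58°C were pooled, brought to 0.5% NP-40 at 4°C and cleared at 21,000xg for 90 min. The supernatant was quantified by TMTpro 16plex LC-MS/MS with channel sums equalised.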

Sequence of UniProt P11309 (P11309 whole entry, looked up): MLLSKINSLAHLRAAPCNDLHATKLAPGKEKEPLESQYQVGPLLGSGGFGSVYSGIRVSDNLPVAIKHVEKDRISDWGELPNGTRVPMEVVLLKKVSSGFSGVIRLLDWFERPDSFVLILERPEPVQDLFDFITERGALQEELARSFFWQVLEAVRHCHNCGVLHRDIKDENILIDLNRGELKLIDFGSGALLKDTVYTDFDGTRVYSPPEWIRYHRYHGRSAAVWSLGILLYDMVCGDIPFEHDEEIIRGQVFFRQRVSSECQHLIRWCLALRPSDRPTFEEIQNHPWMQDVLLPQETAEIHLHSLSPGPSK
Sequence of UniProt Q6EEV4 (Q6EEV4 whole entry, looked up): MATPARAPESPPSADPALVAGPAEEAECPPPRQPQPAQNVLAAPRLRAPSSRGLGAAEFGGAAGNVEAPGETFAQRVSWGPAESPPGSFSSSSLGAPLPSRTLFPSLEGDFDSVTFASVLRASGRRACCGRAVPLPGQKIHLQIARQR
Sequence of UniProt P48736 (P48736 whole entry, looked up): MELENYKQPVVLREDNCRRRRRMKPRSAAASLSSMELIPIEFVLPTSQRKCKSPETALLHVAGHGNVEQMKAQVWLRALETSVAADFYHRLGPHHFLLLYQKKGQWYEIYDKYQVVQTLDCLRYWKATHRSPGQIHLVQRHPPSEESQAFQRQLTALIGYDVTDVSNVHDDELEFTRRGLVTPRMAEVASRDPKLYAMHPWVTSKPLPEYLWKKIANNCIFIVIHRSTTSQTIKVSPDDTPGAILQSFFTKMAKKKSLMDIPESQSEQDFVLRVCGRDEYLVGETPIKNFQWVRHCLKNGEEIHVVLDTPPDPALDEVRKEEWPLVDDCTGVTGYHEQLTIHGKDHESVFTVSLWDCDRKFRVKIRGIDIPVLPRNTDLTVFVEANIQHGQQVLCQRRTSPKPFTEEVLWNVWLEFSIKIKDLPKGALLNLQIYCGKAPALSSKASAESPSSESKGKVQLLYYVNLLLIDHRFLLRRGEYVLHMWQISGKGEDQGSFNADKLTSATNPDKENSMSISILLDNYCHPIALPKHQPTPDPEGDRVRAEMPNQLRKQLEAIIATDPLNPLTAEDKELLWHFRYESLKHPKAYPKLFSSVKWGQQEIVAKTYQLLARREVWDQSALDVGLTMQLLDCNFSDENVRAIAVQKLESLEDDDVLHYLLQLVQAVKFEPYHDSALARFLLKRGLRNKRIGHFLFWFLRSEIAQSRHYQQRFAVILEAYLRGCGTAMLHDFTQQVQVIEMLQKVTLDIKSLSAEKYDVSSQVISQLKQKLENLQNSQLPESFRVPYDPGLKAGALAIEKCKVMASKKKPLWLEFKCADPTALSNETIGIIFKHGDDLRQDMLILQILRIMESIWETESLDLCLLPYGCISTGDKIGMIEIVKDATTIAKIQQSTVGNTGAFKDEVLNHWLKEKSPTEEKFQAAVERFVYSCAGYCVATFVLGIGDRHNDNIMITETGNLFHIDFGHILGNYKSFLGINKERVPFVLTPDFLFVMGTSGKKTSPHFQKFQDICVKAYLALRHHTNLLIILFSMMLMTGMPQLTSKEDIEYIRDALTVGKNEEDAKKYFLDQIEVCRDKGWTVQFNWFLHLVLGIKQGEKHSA
Sequence of UniProt O60927 (O60927 whole entry, looked up): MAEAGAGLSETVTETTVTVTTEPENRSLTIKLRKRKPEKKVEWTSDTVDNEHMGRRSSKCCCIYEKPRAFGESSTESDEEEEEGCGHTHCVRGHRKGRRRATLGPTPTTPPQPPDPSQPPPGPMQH
Sequence of UniProt Q9BRQ0 (Q9BRQ0 whole entry, looked up): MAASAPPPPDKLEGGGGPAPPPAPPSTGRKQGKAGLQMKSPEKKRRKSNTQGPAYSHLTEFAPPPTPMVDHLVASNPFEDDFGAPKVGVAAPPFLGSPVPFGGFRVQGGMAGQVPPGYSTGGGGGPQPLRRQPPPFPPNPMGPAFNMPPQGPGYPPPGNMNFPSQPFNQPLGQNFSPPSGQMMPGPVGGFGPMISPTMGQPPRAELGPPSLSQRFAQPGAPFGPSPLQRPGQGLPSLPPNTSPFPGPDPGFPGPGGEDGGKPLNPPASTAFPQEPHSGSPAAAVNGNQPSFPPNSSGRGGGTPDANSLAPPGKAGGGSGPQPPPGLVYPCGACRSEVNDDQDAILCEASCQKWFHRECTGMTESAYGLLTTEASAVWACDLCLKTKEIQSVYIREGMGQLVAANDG
Sequence of UniProt Q4G0T1 (Q4G0T1 whole entry, looked up): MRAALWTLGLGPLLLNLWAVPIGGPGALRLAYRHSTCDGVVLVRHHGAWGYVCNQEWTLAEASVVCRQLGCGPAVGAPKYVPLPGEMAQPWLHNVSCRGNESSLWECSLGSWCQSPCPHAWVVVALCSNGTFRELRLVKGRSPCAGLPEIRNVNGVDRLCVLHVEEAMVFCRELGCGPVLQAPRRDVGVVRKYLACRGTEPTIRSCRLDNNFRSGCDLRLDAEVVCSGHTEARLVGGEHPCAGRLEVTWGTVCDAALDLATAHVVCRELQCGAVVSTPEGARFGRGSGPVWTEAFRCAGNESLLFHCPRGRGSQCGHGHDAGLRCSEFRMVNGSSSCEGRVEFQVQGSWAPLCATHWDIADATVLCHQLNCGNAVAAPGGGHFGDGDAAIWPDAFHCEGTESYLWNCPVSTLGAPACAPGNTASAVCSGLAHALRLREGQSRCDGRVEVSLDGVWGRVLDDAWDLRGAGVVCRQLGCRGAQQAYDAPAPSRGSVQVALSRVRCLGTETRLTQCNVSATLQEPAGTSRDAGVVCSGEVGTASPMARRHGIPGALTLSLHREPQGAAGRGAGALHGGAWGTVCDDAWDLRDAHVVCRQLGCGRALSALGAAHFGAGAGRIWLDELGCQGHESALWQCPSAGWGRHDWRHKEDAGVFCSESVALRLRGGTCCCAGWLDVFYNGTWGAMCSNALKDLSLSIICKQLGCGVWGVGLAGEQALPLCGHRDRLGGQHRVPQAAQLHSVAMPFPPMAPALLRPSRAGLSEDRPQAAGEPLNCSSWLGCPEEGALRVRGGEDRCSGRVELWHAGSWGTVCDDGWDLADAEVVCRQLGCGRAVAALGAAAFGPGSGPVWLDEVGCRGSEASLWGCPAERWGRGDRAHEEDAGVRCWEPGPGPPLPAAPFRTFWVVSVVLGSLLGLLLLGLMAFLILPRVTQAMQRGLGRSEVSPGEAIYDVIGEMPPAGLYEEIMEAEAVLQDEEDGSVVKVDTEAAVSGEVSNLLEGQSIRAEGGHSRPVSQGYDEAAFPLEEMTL
Sequence of UniProt Q9BSG0 (Q9BSG0 whole entry, looked up): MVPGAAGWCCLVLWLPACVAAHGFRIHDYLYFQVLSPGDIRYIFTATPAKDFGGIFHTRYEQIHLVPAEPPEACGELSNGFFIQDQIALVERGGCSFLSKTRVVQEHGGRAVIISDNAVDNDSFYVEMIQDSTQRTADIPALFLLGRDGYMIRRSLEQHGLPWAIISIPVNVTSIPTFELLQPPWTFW
Sequence of UniProt P54277 (P54277 whole entry, looked up): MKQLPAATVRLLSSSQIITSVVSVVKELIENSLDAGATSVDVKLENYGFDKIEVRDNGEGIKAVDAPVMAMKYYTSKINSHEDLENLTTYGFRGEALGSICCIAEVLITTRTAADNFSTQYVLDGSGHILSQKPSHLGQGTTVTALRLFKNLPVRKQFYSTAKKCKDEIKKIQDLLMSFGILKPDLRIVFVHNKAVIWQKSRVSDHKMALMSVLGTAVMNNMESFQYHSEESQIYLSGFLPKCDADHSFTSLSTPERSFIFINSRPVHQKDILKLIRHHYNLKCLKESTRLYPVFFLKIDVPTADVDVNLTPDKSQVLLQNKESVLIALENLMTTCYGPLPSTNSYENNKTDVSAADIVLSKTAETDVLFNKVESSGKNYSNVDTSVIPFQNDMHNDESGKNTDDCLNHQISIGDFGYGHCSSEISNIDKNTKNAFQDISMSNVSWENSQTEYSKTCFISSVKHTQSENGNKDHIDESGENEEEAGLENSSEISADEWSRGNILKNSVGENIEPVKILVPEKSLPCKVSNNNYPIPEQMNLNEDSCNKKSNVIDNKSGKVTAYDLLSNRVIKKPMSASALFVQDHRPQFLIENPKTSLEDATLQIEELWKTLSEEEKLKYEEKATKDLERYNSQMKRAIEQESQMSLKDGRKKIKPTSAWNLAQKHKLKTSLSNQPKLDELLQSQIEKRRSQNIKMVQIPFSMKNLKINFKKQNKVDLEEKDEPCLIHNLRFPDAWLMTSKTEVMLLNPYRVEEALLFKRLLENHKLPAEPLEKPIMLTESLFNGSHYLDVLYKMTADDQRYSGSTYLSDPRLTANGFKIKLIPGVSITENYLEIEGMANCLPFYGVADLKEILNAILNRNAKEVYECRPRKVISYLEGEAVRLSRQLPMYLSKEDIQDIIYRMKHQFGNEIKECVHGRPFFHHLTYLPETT
Sequence of UniProt Q99755 (Q99755 whole entry, looked up): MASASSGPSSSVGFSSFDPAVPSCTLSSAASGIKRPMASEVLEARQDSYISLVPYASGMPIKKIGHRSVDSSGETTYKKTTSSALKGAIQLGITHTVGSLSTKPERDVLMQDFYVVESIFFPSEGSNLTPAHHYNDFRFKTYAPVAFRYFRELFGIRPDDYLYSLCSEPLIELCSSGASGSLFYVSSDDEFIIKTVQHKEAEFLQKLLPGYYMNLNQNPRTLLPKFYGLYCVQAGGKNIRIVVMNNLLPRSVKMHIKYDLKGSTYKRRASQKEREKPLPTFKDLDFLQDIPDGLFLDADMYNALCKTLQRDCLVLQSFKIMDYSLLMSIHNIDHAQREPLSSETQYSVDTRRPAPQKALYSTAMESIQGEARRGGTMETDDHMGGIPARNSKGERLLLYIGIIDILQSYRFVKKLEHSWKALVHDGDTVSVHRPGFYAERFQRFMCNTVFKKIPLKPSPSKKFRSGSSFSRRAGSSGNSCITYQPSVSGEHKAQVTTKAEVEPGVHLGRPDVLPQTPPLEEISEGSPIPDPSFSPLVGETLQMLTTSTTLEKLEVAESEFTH
Sequence of UniProt Q15004 (Q15004 whole entry, looked up): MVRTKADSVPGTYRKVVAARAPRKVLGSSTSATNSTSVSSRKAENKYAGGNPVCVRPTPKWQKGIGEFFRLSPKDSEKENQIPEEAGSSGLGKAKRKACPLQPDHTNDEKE

| Target | log2 fold change |
| --- | --- |
| PEX2 (UniProt P28328) | -0.086 |
| PLXND1 (UniProt Q9Y4D7) | 0.018 |
| PIM1 isoform 2 (UniProt P11309) | 0 |
| PHC1 (UniProt P78364) | 0.066 |
| PHGDH, A0A286YFE1 | -0.318 |
| POLR2F (UniProt U3KPV3) | -0.051 |
| PPP2R5C isoform 2 (UniProt Q13362) | 0.014 |
| PRG4 (UniProt Q92954) | 0.009 |
| PPIC (UniProt P45877) | -0.004 |
| NA (UniProt Q4G0T1) | -0.033 |
| PNPLA4 (UniProt P41247) | 0.009 |
| PTK2 isoform 2 (UniProt Q05397) | -0.063 |
| PMS1 (UniProt P54277) | 0.016 |
| PDIA4, A0A499FI48 | 0.03 |
| PPP1R11 (UniProt O60927) | -0.05 |
| PHKG1 isoform 2 (UniProt Q16816) | 0.177 |
| PPME1 (UniProt Q9Y570) | -0.043 |
| PIK3CG (UniProt P48736) | 0.028 |
| PLK1 (UniProt P53350) | 0.021 |
| PIK3CD (UniProt O00329) | -0.04 |
| PRADC1 (UniProt Q9BSG0) | 0.054 |
| PIP5K1A (UniProt Q99755) | 0.107 |
| PIAS2 (UniProt O75928) | 0.044 |
| PDE4DIP (UniProt E9PS60) | 0.067 |
| PYGO2 (UniProt Q9BRQ0) | 0.07 |
| POLR2M (UniProt Q6EEV4) | 0.016 |
| PCLAF (UniProt Q15004) | -0.013 |
| PCBP2 (UniProt F8W0G4) | 0.005 |
| PRIMPOL (UniProt Q96LW4) | 0.014 |

What follows are targets tested with CN1CCN(c2nc(C3=C(c4c[nH]c5ccccc45)C(=O)NC3=O)c3ccccc3n2)CC1 [sotrastaurin] in the same assay as above.
Outline: as §1

| Target | log2 fold change |
| --- | --- |
| PCBP2 (UniProt F8VRH0) | -0.066 |
| PEX2 (UniProt P28328) | 0.036 |
| PLXND1 (UniProt Q9Y4D7) | 0.012 |
| PIM1 isoform 2 (UniProt P11309) | 0.593 (active) |
| PHC1 (UniProt P78364) | -0.354 |
| PPP2R5C isoform 2 (UniProt Q13362) | 0.134 |
| PFN3 (UniProt P60673) | 0.042 |
| PRG4 (UniProt Q92954) | -0.02 |
| PPIC (UniProt P45877) | -0.453 (active) |
| NA (UniProt Q4G0T1) | 0.129 |
| PNPLA4 (UniProt P41247) | -0.013 |
| PMS1 (UniProt P54277) | -0.002 |
| PDIA4, A0A499FI48 | -0.048 |
| PPP1R11 (UniProt O60927) | 0.001 |
| PHKG1 isoform 2 (UniProt Q16816) | -0.269 |
| PIK3CG (UniProt P48736) | 0.051 |
| PLK1 (UniProt P53350) | -0.335 (active) |
| PIK3CD (UniProt O00329) | 0.023 |
| PRADC1 (UniProt Q9BSG0) | -0.015 |
| PIP5K1A (UniProt Q99755) | -0.018 |
| PIAS2 (UniProt O75928) | -0.033 |
| PDE4DIP (UniProt E9PS60) | 0.137 |
| PHOSPHO2 (UniProt C9JD35) | -0.027 |
| PYGO2 (UniProt Q9BRQ0) | -0.022 |
| POLR2M (UniProt Q6EEV4) | -0.072 |
| PCLAF (UniProt Q15004) | 0.011 |
| PRIMPOL (UniProt Q96LW4) | 0.089 |

Source: the supplement of paper PMC10849652
